Most compounds without a hit are left out; they make up all but 19% or so of the library.
AMA1 RON2 block = inhibitors of Plasmodium falciparum AMA1-RON2 interaction | AlphaScreen AMA1-biotinylated RON2 peptide binding | 0.2% of 360,000 active | Potency, µM (top dose mostly 58.2 µM), usual class: inhibitors; further: nearly all actives have a fitted effect of over 45% in size
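AMA1 (3D7) with his tag at 25 nM final met compounds first, then biotinylated RON2 peptide at 25 nM; detection used donor plus acceptor beads, 10 µg/mL apiece, read by AlphaScreen after 30 min at room temperature.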
Pf growth 48h = P. falciparum growth inhibition at 48 hours (one generation); Potency, µM (series often up to 28.7 µM), actives largely listed as inhibitors; 5.9% of 310,000 active; P. falciparum luciferase growth in erythrocytes, 48 h; AID 504832
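Luciferase-expressing parasites in RBCs, 2% Hct / 0.1% parasitemia final; RPMI 1640 + 0.5% Albumax; 37 C, 5% CO2, one generation; luminescence read-out, lower signal = inhibition.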
SARS PLpro yeast = blocks SARS-CoV papain-like protease in a yeast assay | 0.19% of 330,000 active | Potency, µM (titrated, usually from 32.9 µM), actives largely listed as activators | S. cerevisiae expressing SARS-CoV PLpro, growth rescue; calls by dose curve; further: nearly all actives have a fitted effect of over 55% in size
CHX counter = affects cycloheximide protein synthesis inhibition readout, counter-screen; max response, %; cell reporter, cycloheximide protein synthesis inhibition counterscreen; 12% of 300,000 active; in the data active means max response mostly above about 13%, no sharp cut-off; inactive means mostly below about 14%; further: read at 38.3 µM for the half of the compounds with a filed dose
Shiga inhibitor = blocks Shiga toxin action in Vero cells; 9.2% of 290,000 active; AID 2315; inhibition, % at 38.7 µM; Vero cells, Shiga toxin protein synthesis inhibition reporter; in the data active means inhibition mostly above about 28%, no sharp cut-off; inactive means mostly below about 43%
Pf growth 96h = inhibits malaria parasite growth, 96 h; Potency, µM (highest dose often 28.7 µM), actives largely listed as inhibitors; AID 504834; P. falciparum luciferase reporter growth, 96 h; 6.9% of 320,000 active
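Cell-based qHTS: luciferase-tagged P. falciparum in erythrocytes (2% hematocrit, 0.05% parasitemia final) incubated with compounds for 96 hours, 37 C, 5% CO2; luciferase detection reagent then added and luminescence measured.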
Large screens that a line does not name were inactive. Unless noted, the call rests on the fitted dose curve; in most records, active means well fitted curve in the direction sought with a large enough effect; inconclusive means small, poorly fitted or top-dose-only effect, or another doubt; inactive means no such curve, though single readings can be large; an effect the other way counts as inactive or inconclusive.

Nc1c(C(=O)OCC2CCCO2)c2nc3ccccc3nc2n1C1CCCC1 (centres undefined)	Pf growth 48h 10µM
Cc1c(NS(=O)(=O)c2cc(C(=O)N(C)Cc3ccccc3)ccc2Cl)c(=O)n(-c2ccccc2)n1C	none (no result: Pf growth 48h, CHX counter, Shiga inhibitor, Pf growth 96h)
Cc1ccc(C(=O)c2oc3ccccc3c2NC(=O)c2cc(-c3ccccc3O)n[nH]2)cc1	Pf growth 48h 1.5µM, Pf growth 96h 0.59µM
Cc1nc2c(-c3ccccc3)c(C)[nH]n2c(=O)c1Cc1ccccc1	Pf growth 48h 10.4µM
O=C(Oc1cccc(/C=N/Nc2nc(Nc3ccccc3)nc(N3CCOCC3)n2)c1)c1ccco1	Pf growth 48h inconclusive, CHX counter 13, Shiga inhibitor 23
O=C1Nc2ccccc2C1(O)Cc1ccccn1 (centres undefined)	none
O=C(N/N=C/c1cc([N+](=O)[O-])ccc1O)c1c[nH]c2ccccc12	Pf growth 48h inconclusive, Pf growth 96h inconclusive
CCN(CC)CCCN(Cc1cc2cc3c(cc2[nH]c1=O)OCO3)C(=S)Nc1ccc(OC)cc1	Pf growth 48h inconclusive
Cc1cc(Nc2ccccc2)n2nc(C)c(-c3ccccc3)c2n1	Pf growth 48h inconclusive
COc1cnn(Cc2ccccc2)c(=O)c1SCc1ccccc1	none
CCc1ccc(CCC(=O)Nc2sc(C)c(C)c2C(=O)OC)o1	AMA1 RON2 block 27µM (no result: Pf growth 96h)
COc1ccc(C2(c3ccc(OC)cc3)NC(=O)N(CC(=O)N(C)c3ccccc3)C2=O)cc1	CHX counter 51, Shiga inhibitor 72 (no result: SARS PLpro yeast)
CCC(C)NC(=S)Nc1ccc2nc(N3CCN(CC)CC3)cc(C)c2c1 (centres undefined)	Pf growth 96h inconclusive
COc1ccc(C2c3cc(OC)c(OC)cc3CCN2C2CC(=O)N(c3ccccc3)C2=O)cc1OC (centres undefined)	Pf growth 96h inconclusive (no result: Pf growth 48h)
O=S1(=O)N[C@H](Cc2ccccc2)COc2cccc(N3CCC[C@@H]3CO)c21	none (no result: Pf growth 48h, SARS PLpro yeast, CHX counter, Shiga inhibitor, Pf growth 96h)
Nc1nc(SCc2ccc(Cl)cc2Cl)nc2nc3c(cc12)CCCC3	Pf growth 48h 8.28µM, Pf growth 96h 13.1µM
COc1cc(-c2[nH]ncc2CN2CCN(c3cccc(C)n3)CC2)cc(OC)c1OC	Pf growth 48h 9.3µM, Pf growth 96h 4.1µM
COc1ccc(NC(=O)Cn2nnc(-c3ccccc3NS(=O)(=O)c3ccc(OC)cc3)n2)cc1	Pf growth 48h inconclusive
Cc1cc(C(=O)Nc2ccc(C(=O)O)cc2)c(C)o1	none
O=C(c1ccc(Oc2cc(Cl)cc(Cl)c2)o1)N1CCCCC1	none
O=C(NCCN1CCOCC1)c1ccc2c(c1)N(Cc1cccc(F)c1)C(=O)c1ccccc1S2	Pf growth 48h inconclusive
Cc1nonc1C(=O)N/N=C/c1ccc(O)c(O)c1	CHX counter 41.9, Shiga inhibitor 99.4
N#CCc1ccc(C(=O)c2ccccc2)s1	CHX counter 18.3
O=C(CC1SC(=O)NC1=O)Oc1ccc(/C=N/NC(=O)c2ccccc2O)cc1 (centres undefined)	CHX counter 23, Shiga inhibitor 36
Cc1ccc(/C=C/C(=O)NCc2ccco2)o1	none (no result: AMA1 RON2 block)
Cc1ccc(C(=O)NNC(=O)CCCCC(=O)NNC(=O)c2ccc(C)cc2)cc1	Pf growth 96h inconclusive
Cc1ccc(-c2noc(CN(C(=O)C34CC5CC(CC(C5)C3)C4)C(C)C)n2)cc1	Pf growth 48h inconclusive, Pf growth 96h inconclusive
C/C(=N\Nc1ccc([N+](=O)[O-])cc1)c1ccco1	CHX counter 47, Shiga inhibitor 34
CCSc1nnc(NC(=O)c2ccc3c(c2)OCO3)s1	CHX counter 45, Shiga inhibitor 67 (no result: Pf growth 96h)
Cc1cccc2sc(NNC(=O)c3cc(-c4cccs4)nc4ccccc34)nc12	Pf growth 48h inconclusive, Pf growth 96h 4.15µM
CCOC(=O)CSc1nc2cc3c(cc2cc1C)OCO3	Pf growth 96h inconclusive
COc1cccc(/C=N/Nc2nc(Nc3ccccc3)nc(-n3nc(C)cc3C)n2)c1O	CHX counter 44, Shiga inhibitor 31, Pf growth 96h inconclusive (no result: Pf growth 48h)
O=C(CC12CC3CC(C1)CC(CC(=O)N1CCCC1)(C3)C2)N1CCCC1	none (no result: Pf growth 48h)
CCOC(=O)c1sc(NC(=O)/C=C/c2c(F)cccc2Cl)nc1C	CHX counter 40.5
O=S(=O)(Nc1ccc(O)c(NS(=O)(=O)c2ccccc2)c1)c1ccccc1	none
O=C(CSc1nnc(NC(=O)c2ccccc2F)s1)NCc1ccc(F)cc1	CHX counter 41, Shiga inhibitor 107
CC(C)COc1ccc(-c2nnn(CC(=O)N3CCCC3)n2)cc1	Pf growth 48h inconclusive, CHX counter 23, Shiga inhibitor 58
Cc1cc(C(=O)Nc2ccc(F)cc2F)on1	CHX counter 15
CCn1c(-c2ccc(N(C)C)cc2)nc2ccccc21	Pf growth 96h inconclusive
CC1=NN(c2ccccc2)C(=O)/C1=C\c1cc(C)n(-c2ccccc2)c1C	none
COc1cc(/C=N/NC(=O)c2nonc2C)ccc1O	Shiga inhibitor 63.2
O=C1C(Cc2ccccc2)Nc2ncnc(N3CCCCC3)c2N1Cc1ccc(Cl)cc1 (centres undefined)	Pf growth 48h 12µM, Pf growth 96h 12µM (no result: CHX counter, Shiga inhibitor)
CCOC(=O)Cc1csc(NC(=O)/C=C/c2ccco2)n1	CHX counter 25, Shiga inhibitor 59
CCCOc1ccc(C(F)(F)F)cc1NC(=O)c1cc(C)on1	none (no result: CHX counter, Shiga inhibitor)
O=C(Nc1ccc(NC(=O)c2ccco2)c(Cl)c1)c1ccc2c(c1)OCCO2	CHX counter 27, Shiga inhibitor 64
Cc1cc(NCc2ccccn2)n2nc(C)c(-c3ccccc3)c2n1	Pf growth 48h 1.65µM, Pf growth 96h 2.08µM
Cc1cccc(NCc2cccc3ccccc23)n1	CHX counter 41, Pf growth 96h inconclusive
COCC(=O)n1nc(-c2ccccc2)nc1NCc1ccccc1	CHX counter 24.8, Pf growth 96h inconclusive
Cc1ccc(S(=O)(=O)NCCC(=O)N2CCN(C/C=C/c3ccccc3)CC2)cc1	Pf growth 48h inconclusive, Pf growth 96h inconclusive (no result: CHX counter, Shiga inhibitor)
Cc1ccc(CN(C)C(=O)COc2ccc(S(=O)(=O)N3CCCC3)cc2[N+](=O)[O-])c(C)c1	Pf growth 48h 12µM, Pf growth 96h inconclusive (no result: CHX counter, Shiga inhibitor)
CCOc1ccccc1NC(=O)Cc1coc2ccc(C)cc12	Pf growth 48h inconclusive
Cc1ccc(C(=O)Cn2cnc3ccccc3c2=O)cc1	CHX counter 30, Shiga inhibitor 76
COCCNCC(=O)Nc1ccc(OC(F)(F)F)cc1	none
C/C(=N\NC(=O)CC(C)C)c1ccc(N2CCCCC2)cc1	CHX counter 26, Shiga inhibitor 71
CC(C)N1C(=O)CCC1C(=O)NCCc1ccc(Cl)cc1 (centres undefined)	none
COCCCC1CCN(C(=O)c2cc(COc3ccc(C)nc3)on2)CC1	none
CCc1ccc(Nc2ncnc3nc[nH]c23)cc1	CHX counter 26.7, Shiga inhibitor 62.4
CCOC(=O)C1CCN(C2CCN(C(=O)c3oc4c(C)c(C)ccc4c3C)CC2)CC1	Pf growth 48h 13µM, CHX counter 19, Shiga inhibitor 82
CCCCOc1cccc(NC(=O)CSc2nncn2C)c1	none
CSc1ccc(/C=N/n2nnnc2N)cc1	CHX counter 27
